Bioassay records: PubChem, several laboratories
aDG glyco act: alpha-DG glycosylation activation; activation, % at 10 µM; AID 624168; Pro5-aDG cells, alpha-DG glycosylation AlphaScreen (IIH6); 0% Pro5, 100% B10-LARGE cell signal; actives 0.22% (n = 360,000);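 active = activation of at least 8% versus controls, or a plate z-score of at least 8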;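 note: Pro5 are CHO cells carrying HIG-tagged alpha-DG that lacks glycosylation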
NR3A LBD binder: modulates the human NR3A ligand-binding domain. actives 2.5% (n = 340,000). Tm shift relative to glycine control, % at 25 µM. AID 1259313. NR3A LBD differential scanning fluorimetry, Tm shift; 0% = protein alone, 100% = glycine-bound protein;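 active = melting temperature shift of at least 10% of the positive control shift, at one fixed dose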
ADAM10 inh: ADAM10 inhibition, QFRET primary screen; actives 0.62% (n = 370,000); recombinant ADAM10, EDANS/DABCYL FRET peptide cleavage, 3 h; inhibition, % at 7 µM;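 active = inhibition above a per-campaign cutoff equal to the mean of compounds falling between control-based bounds plus 3 SD, cut at about 20% in these data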
ADAM17 inh: inhibitors of human ADAM17; recombinant ADAM17, EDANS/DABCYL FRET peptide cleavage; inhibition, % at 6.95 µM; actives 0.83% (n = 370,000); AID 720648;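 active = inhibition above the mean of compounds lying between control limits plus 3 SD, set per campaign, cut at about 8.5% in these data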
FAS TE block: blocks the thioesterase domain of human fatty acid synthase; P49327; recombinant FAS-TE, OMFH fluorogenic substrate, fluorescence endpoint; inhibition, % at 15 µM; actives 0.67% (n = 360,000); AID 602261;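 active = compounds whose normalised, plate-corrected inhibition of enzyme fluorescence in the single-dose primary screen is 50% or more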
Target sequence (P49327 whole entry, looked up, the tested form may be a part): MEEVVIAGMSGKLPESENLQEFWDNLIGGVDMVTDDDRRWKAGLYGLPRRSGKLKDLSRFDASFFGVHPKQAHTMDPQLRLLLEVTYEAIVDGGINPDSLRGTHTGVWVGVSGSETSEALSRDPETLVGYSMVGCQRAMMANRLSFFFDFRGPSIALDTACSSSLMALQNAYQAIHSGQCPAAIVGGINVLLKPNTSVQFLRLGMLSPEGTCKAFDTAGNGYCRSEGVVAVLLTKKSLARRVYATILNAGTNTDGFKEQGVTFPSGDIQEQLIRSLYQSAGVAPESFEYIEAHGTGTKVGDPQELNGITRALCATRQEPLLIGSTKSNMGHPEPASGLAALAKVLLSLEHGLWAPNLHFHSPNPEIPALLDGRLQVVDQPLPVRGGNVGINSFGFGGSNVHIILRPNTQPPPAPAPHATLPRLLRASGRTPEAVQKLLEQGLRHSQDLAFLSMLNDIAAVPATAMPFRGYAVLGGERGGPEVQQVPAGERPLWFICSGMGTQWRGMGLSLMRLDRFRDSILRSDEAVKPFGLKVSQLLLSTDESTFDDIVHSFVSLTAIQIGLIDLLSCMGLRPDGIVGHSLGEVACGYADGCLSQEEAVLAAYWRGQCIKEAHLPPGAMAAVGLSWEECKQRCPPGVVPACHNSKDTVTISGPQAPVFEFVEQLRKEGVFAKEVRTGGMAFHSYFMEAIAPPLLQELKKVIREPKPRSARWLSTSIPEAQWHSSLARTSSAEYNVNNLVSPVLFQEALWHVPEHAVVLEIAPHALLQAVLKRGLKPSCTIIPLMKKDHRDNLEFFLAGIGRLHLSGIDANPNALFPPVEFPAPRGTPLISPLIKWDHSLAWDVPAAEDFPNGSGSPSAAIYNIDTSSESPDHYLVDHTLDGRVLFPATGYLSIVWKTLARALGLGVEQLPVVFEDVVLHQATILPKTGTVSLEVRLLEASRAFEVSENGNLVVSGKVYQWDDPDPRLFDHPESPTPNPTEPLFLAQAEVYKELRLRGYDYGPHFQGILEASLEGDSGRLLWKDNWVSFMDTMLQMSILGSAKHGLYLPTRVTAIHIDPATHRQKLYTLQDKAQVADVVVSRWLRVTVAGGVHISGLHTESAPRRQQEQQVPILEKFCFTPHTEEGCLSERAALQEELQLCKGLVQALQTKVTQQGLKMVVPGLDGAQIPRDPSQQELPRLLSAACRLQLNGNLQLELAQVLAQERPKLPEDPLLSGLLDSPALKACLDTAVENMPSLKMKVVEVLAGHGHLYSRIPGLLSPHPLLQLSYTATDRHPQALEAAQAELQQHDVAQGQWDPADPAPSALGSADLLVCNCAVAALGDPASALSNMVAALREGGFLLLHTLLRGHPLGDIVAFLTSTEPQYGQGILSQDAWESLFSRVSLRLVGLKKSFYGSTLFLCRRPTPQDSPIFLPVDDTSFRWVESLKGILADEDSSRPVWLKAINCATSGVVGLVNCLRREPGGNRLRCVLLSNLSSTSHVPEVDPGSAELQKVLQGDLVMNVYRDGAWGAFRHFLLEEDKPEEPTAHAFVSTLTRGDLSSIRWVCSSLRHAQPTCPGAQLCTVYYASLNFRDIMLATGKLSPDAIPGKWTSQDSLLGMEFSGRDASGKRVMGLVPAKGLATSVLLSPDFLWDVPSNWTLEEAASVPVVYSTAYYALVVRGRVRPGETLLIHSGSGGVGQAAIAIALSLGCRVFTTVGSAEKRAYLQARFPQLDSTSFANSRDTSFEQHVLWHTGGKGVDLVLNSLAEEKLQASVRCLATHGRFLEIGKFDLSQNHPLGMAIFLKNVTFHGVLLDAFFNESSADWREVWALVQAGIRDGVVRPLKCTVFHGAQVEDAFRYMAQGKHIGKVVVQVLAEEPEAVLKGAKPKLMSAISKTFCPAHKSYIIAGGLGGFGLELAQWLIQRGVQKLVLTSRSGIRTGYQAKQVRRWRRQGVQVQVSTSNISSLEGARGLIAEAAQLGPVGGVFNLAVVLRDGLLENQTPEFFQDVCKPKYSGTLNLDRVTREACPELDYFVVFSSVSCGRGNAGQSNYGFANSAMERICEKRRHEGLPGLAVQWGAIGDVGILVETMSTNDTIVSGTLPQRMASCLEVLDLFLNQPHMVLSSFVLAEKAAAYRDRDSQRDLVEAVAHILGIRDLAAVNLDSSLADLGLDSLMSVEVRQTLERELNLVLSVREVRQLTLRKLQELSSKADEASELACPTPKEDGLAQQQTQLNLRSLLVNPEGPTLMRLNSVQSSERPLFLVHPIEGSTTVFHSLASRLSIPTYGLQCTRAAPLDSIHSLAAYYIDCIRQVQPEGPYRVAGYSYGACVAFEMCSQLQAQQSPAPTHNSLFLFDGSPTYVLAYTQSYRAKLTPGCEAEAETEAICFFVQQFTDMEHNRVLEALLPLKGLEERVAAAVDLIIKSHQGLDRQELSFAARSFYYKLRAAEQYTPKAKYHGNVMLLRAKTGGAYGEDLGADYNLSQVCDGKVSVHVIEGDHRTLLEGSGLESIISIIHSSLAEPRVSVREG
Hits are given with their value. Rows were chosen to be rich in hits. Some 4% of all compounds tested hit in one or more screens of this group.

CCCCOc1ccc(-c2cnc3ccccc3n2)cc1 was read as aDG glyco act inactive, NR3A LBD binder 22, ADAM10 inh inactive, ADAM17 inh inactive and FAS TE block inactive.
`Cc1n[nH]c(C)c1S(=O)(=O)N1CCOCC1` gave aDG glyco act inactive, NR3A LBD binder 14, ADAM10 inh inactive, ADAM17 inh inactive and FAS TE block inactive.
Screening CCOc1ccc(CNC(=O)CCCn2nc(CC)n3c(cc4occc43)c2=O)cc1 returned aDG glyco act inactive, NR3A LBD binder inactive, ADAM10 inh inactive, ADAM17 inh inactive and FAS TE block inactive.
Screening CC1(C)CC(NS(=O)(=O)c2ccc(S(=O)(=O)N3CCOCC3)cc2)CCO1 (configuration not stated) returned aDG glyco act inactive, NR3A LBD binder inactive, ADAM10 inh inactive, ADAM17 inh inactive and FAS TE block inactive.
Screening CCOc1cc(/C=C2\C(=N)N3N=C(S(C)(=O)=O)SC3=NC2=O)ccc1OCCOc1cccc(OC)c1 returned aDG glyco act inactive, NR3A LBD binder inactive, ADAM10 inh inactive, ADAM17 inh inactive and FAS TE block inactive.
Screening CC1(C)COC(c2ccc3c(c2)OCO3)OC1 returned aDG glyco act inactive, NR3A LBD binder 11, ADAM10 inh inactive, ADAM17 inh inactive and FAS TE block inactive.
`O=C(NC1CCCC1)C1CSCCS(=O)(=O)N1Cc1ccc(F)cc1` (configuration not stated) gave ADAM10 inh inactive and ADAM17 inh inactive.
`O=S(=O)(Nc1cc(Cl)ccc1-n1cncn1)c1cc(Br)ccc1Br` gave aDG glyco act inactive, NR3A LBD binder 22.5, ADAM10 inh inactive, ADAM17 inh inactive and FAS TE block inactive.
COCc1nnc(NC(=O)c2ccc(NC(C)=O)cc2)s1 was read as aDG glyco act inactive, NR3A LBD binder 23.7, ADAM10 inh inactive, ADAM17 inh inactive and FAS TE block inactive.
O=C(Nc1ccc(Br)cc1)Nc1ccccc1F was read as aDG glyco act inactive, NR3A LBD binder inactive, ADAM10 inh inactive, ADAM17 inh inactive and FAS TE block inactive.
Screening Cc1ccc(OCC(O)CNS(=O)(=O)c2ccccc2C(=O)O)cc1 (configuration not stated) returned aDG glyco act inactive, NR3A LBD binder 13.1, ADAM10 inh inactive, ADAM17 inh inactive and FAS TE block inactive.
`COc1ccc2cc(-c3csc(-c4cccnc4)n3)ccc2c1` gave aDG glyco act inactive, NR3A LBD binder 25.9, ADAM10 inh inactive, ADAM17 inh inactive and FAS TE block inactive.
Cc1cccc(NC(=O)c2cc(C)nc3ccccc23)c1 was read as aDG glyco act inactive, NR3A LBD binder inactive, ADAM10 inh inactive, ADAM17 inh inactive and FAS TE block inactive.
Screening Cc1ccc(-c2cc(-c3nnc(SCC(=O)NC(C)C(C)C)n3N)c3ccccc3n2)cc1 (configuration not stated) returned aDG glyco act inactive, NR3A LBD binder inactive, ADAM10 inh inactive, ADAM17 inh inactive and FAS TE block inactive.
For O=C(N/N=C/c1c[nH]c2ccc(Br)cc12)c1ccn(Cc2ccc(Cl)cc2Cl)n1 the results were aDG glyco act inactive, NR3A LBD binder 17, ADAM10 inh inactive, ADAM17 inh inactive and FAS TE block inactive.
CCOC(=O)c1cc(-c2ccccc2)sc1NC(=O)COC(=O)c1ccc(Cl)c(S(N)(=O)=O)c1 was read as aDG glyco act inactive, NR3A LBD binder 11.4 and FAS TE block inactive.
Screening C=CC[C@@H](CC(=O)N[C@H](CO)Cc1ccccc1)C(=O)N[C@H](COC(=O)[C@H](CC=C)CC(=O)OC(C)(C)C)Cc1c[nH]c2ccccc12 returned aDG glyco act inactive, NR3A LBD binder inactive, ADAM10 inh 29, ADAM17 inh 17 and FAS TE block inactive.
For CC1CN(C2=N/C(=C/c3ccc4c(c3)OCO4)C(=O)N2)CC(C)O1 (configuration not stated) the results were aDG glyco act inactive, NR3A LBD binder inactive, ADAM10 inh inactive, ADAM17 inh inactive and FAS TE block inactive.
`O=C(Nc1ccc(F)cc1)c1cccc(N2C(=O)C3C4C=CC(C4)C3C2=O)c1` (configuration not stated) gave aDG glyco act inactive, NR3A LBD binder 18, ADAM10 inh inactive, ADAM17 inh inactive and FAS TE block inactive.
For CC12CCC(C(=O)NNC(=O)c3ccc(Br)cc3)(OC1=O)C2(C)C (configuration not stated) the results were aDG glyco act inactive, NR3A LBD binder inactive, ADAM10 inh inactive, ADAM17 inh inactive and FAS TE block inactive.
Screening Cc1ccc(-c2c(C(=O)N/N=C/c3ccncc3)nnn2-c2nonc2N)cc1 returned aDG glyco act inactive, NR3A LBD binder inactive, ADAM10 inh inactive, ADAM17 inh inactive and FAS TE block inactive.
For COC(=O)c1ccc(COC(=O)C(CCSC)NC(=O)COc2ccccc2)cc1 (configuration not stated) the results were aDG glyco act inactive, NR3A LBD binder 21.8, ADAM10 inh inactive, ADAM17 inh inactive and FAS TE block inactive.
`Cn1c(O)c(/C=N/NC(=O)c2cc3ccccc3cc2O)c2ccccc21` gave aDG glyco act inactive, NR3A LBD binder 21, ADAM10 inh inactive, ADAM17 inh inactive and FAS TE block inactive.
`S=c1[nH]c2ccc(Cl)cc2s1` gave aDG glyco act inactive, NR3A LBD binder inactive, ADAM10 inh inactive, ADAM17 inh inactive and FAS TE block inactive.
Screening CC(C)(C)OC(=O)N1CCC[C@H]1C(=O)N/N=C/c1ccc2ncccc2c1 returned aDG glyco act inactive, NR3A LBD binder inactive, ADAM10 inh inactive, ADAM17 inh inactive and FAS TE block inactive.
`CC(C)=CCN1CCN(Cc2cccc3nccnc23)CC1CCO` (configuration not stated) gave aDG glyco act inactive, NR3A LBD binder inactive, ADAM10 inh inactive, ADAM17 inh inactive and FAS TE block inactive.
O=C(Nc1ccc(Cl)c(Cl)c1)Oc1ccc(NC(=O)c2ccco2)cc1 was read as aDG glyco act inactive, NR3A LBD binder 26.7, ADAM10 inh inactive, ADAM17 inh inactive and FAS TE block inactive.
Screening Oc1ccc(Cl)cc1-c1cc(-c2ccccc2)n[nH]1 returned aDG glyco act inactive, NR3A LBD binder 24.9, ADAM10 inh 23.0, ADAM17 inh inactive and FAS TE block inactive.
O=[N+]([O-])c1cc(Cl)cc2c1nc(NCCO)c1ccccc12 was read as aDG glyco act inactive, NR3A LBD binder 13, ADAM10 inh inactive, ADAM17 inh inactive and FAS TE block inactive.
For O=C(COc1ccccc1Br)N1CCN(C(=O)c2ccco2)CC1 the results were aDG glyco act inactive, NR3A LBD binder inactive, ADAM10 inh inactive, ADAM17 inh inactive and FAS TE block inactive.
For CC(C)(C)c1nnc2sc(SCC(=O)NCc3ccco3)nn2c1=O the results were aDG glyco act inactive, NR3A LBD binder inactive, ADAM10 inh inactive, ADAM17 inh inactive and FAS TE block inactive.
